# Shown are actives, neighbours in structure and some others; about 2.8% of the full set was active somewhere.
# pCIP destab = p/CIP-EGFP fusion destabilizers, primary screen, fluorescence, F442A cells | 0.01% of 290,000 active | decrease of EGFP signal, % at 10 µM | 16 h | AID 1984, 2009;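 active means EGFP signal decrease of at least 30% at 10 µM or well 3 SD below plate mean, unless failing retest; inactive means the rest, including hits failing retest or dose response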
# Target sequence (Q05BA5 1-1403): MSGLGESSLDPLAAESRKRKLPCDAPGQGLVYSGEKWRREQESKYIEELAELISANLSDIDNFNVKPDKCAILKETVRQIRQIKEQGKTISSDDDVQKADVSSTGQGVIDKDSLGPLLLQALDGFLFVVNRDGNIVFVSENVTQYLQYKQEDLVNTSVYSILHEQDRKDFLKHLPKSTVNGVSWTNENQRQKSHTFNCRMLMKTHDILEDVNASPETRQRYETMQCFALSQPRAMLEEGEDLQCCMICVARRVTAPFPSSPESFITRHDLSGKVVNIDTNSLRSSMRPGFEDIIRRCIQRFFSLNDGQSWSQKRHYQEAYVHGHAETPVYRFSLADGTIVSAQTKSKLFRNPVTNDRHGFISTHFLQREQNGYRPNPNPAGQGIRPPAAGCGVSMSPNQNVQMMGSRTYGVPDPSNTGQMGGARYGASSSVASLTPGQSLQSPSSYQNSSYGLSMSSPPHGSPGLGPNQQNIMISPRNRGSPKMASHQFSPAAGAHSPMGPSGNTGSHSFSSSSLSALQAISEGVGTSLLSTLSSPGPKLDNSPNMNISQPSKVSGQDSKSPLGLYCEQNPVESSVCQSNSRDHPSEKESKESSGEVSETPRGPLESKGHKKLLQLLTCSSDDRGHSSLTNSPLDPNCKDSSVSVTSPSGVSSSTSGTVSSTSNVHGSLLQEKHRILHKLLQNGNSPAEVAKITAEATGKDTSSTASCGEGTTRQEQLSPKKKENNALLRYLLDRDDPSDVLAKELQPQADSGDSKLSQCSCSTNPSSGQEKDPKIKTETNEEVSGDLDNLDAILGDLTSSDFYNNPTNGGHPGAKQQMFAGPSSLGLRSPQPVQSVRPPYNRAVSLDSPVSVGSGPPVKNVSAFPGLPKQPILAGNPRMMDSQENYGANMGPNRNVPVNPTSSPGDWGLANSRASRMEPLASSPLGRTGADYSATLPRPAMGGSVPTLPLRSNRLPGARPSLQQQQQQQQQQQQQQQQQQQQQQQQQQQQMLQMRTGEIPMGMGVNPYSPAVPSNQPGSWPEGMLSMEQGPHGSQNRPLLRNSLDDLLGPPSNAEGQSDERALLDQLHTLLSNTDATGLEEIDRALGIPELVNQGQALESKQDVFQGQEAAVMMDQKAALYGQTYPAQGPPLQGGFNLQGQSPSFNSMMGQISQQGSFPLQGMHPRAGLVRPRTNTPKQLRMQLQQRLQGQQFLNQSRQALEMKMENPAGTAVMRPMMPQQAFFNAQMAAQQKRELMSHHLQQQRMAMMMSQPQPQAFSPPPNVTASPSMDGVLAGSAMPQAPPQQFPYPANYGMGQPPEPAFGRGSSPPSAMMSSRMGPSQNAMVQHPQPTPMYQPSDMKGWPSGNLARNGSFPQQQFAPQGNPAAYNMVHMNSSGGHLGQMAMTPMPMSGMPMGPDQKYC
# Platelet DG rel = inhibitors of platelet dense granule secretion, primary screen, cell-based, MLPCN, human platelets. 0.22% of 300,000 active. human platelet-rich plasma, SFLLRN dense granule ATP release, luminescence. inhibition, %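 (compounds screened at 7.5 µM in platelet-rich plasma)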;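 active means mean replicate score, as percent of positive control, at or above 50; inconclusive means mean below 50 but at least one replicate at or above 50; inactive means mean and every replicate below 50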
# AHR activator = AHR activators, primary screen, cell-based, luminescence, luciferase reporter, human; Aryl hydrocarbon receptor (Homo sapiens), P35869; AHR-responsive luciferase reporter cells; activation, % at 5 µM; 2.5% of 320,000 active; AID 2796, 2010; in the data active means activation above about 47%;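 further: 0% = vehicle wells and 100% = reference agonist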
# HIF activator = HIF pathway transcriptional activators, primary screen, cell-based, U2OS HRE-luciferase, luminescence. activation, % at 7.5 µM (by protocol). 0.32% of 300,000 active. U2OS HRE-luciferase reporter; normalized: DMSO 0%, desferrioxamine 100%;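 active means mean activation of at least 10% of the iron chelator positive control signal, with at least half of replicates also reaching 10%; inconclusive means mean and replicate majority disagree about reaching 10%; inactive means mean and most replicates under 10%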
# PolyA inh = polyadenylation inhibitors in yeast reporter cells, primary screen, luminescence, S. cerevisiae; 0.02% of 300,000 active; S. cerevisiae SKY197-pL101 polyadenylation reporter, beta-gal luminescence; efflux-impaired pdr1/pdr3 knockout yeast; score 100 = 6 SD above DMSO; activity score, % at 12 µM; AID 1875, 2009;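 active means lowest replicate activity score at least 50, where 100 means six control SD above control mean; inconclusive means lowest score under 50 but half or more replicates reach 50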;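 further: yeast exposed to compound for 9 h at 30 °C; higher score means more reporter readthrough which indicates perturbed polyadenylation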
# Numbers without * were called inactive; ? = inconclusive; . = not tested or not shown.
SMILES,pCIP destab,Platelet DG rel,AHR activator,HIF activator,PolyA inh
COc1ccccc1C=NNC(=O)c1ccccc1OCCOc1ccccc1,.,.,51.4*,.,.
Cn1ncc([N+](=O)[O-])c1C(=O)NC1CCCCC1,-1.0,-2.4,1.7,0.1,3.9
N#C/C(=C(/O)CCl)c1nc2c(s1)CCc1ccccc1-2,-2.5,-3.9,67.2*,5.0,-11.1
Cc1ccnc(NC(=O)CSc2cc(=O)n(C)c3ccccc23)c1,-41.8,-8.0,39.2,0.0,-8.0
N/C(=N\OC(=O)c1ccc(Cl)c([N+](=O)[O-])c1)c1ccccn1,-4.6,11.1,-5.9,1.5,-27.6
CCN(CC)S(=O)(=O)c1cccc(NC(=O)COC(=O)CCC(=O)c2ccc(F)cc2)c1,-2.7,-0.2,4.5,-0.1,-7.7
COC(=O)C1=C(CS(=O)(=O)c2ccccc2)NC(=O)NC1c1ccc(OC)c(OC)c1 (centres undefined),0.0,0.6,3.0,-0.5,3.8
C#CCn1c(CCNC(=O)c2ccco2)nc2ccccc21,9.4,-1.4,7.0,0.4,-2.6
CCOC(=O)c1ccc(NC(=O)c2ccc(NS(C)(=O)=O)cc2)cc1,-1.8,7.7,0.5,0.4,19.6
CCOC(=O)CN1C(=N)N(c2nc(NC(C)C)nc(OC)n2)CC1=O,-5.4,-3.5,1.8,-0.9,11.8
COc1ccc(-c2c(-c3ccc(OC)nc3)c3ccccc3n2C)cc1,.,.,63.3*,.,.
COc1ccc2nc(N/C(N)=N/C(=S)Nc3ccccc3)nc(C)c2c1,-4.0,1.1,-4.5,0.2,-2.1
CCc1ccc(C2C(=O)c3ccccc3C2=O)cc1,.,-0.9,2.9,16.0*,31.3
Cc1csc(NC(=O)c2cc3c(s2)-c2ccccc2OC3)n1,-3.1,6.3,67.6*,3.5,?
Cc1cc2nc(-c3ccc[nH]c3=O)n(Cc3ccc(F)cc3)c2cc1C,2.2,1.6,1.9,-1.9,11.4
Cc1ccc(-c2cc(C(=O)N/N=C/c3c(C)nn(C)c3C)c3ccccc3n2)cc1C,1.7,8.4,61.2*,0.5,1.8
N#Cc1c(NC(=O)c2ccc(Cn3cc(Br)cn3)o2)sc2c1CCCCC2,-3.8,0.6,48.0*,1.0,-2.8
Cc1cc(N2CCOCC2)nc2cc(O)ccc12,-6.1,1.4,13.9,2.6,-4.5
O=C(NCCOc1ccc(F)cc1)C1CCC(=O)N(CCN2CCOCC2)C1 (centres undefined),-6.7,-6.7,27.7,-0.3,-5.6
CCN(CC)c1ccc(Nc2cc3n(c(=O)n2)CCc2cc(OC)c(OC)cc2-3)cc1,-16.2,20.0,2.5,-0.4,-4.8
O=c1cc(COc2ncnc3ccccc23)nc2sccn12,-12.2,0.9,1.2,-0.2,5.4
Cc1nnc(SCC(=O)Nc2c(Cl)cccc2Cl)n(N)c1=O,.,7.6,12.2,-0.6,2.2
COc1cccc(/C=N/NC(=O)c2c(C)nc3ccc(Cl)cn23)c1O,-1.6,3.6,3.1,85.6*,6.5
Cc1nc(S/C(=C/c2ccc(-c3ccc(Cl)cc3)o2)C(=O)O)n[nH]1,-1.3,10.7,57.2*,0.3,12.7
Cc1cc(OCC(=O)OCC(=O)NCc2cccs2)ccc1Cl,.,.,0.2,.,.
SMILES,pCIP destab,Platelet DG rel,AHR activator,HIF activator,PolyA inh
COc1cc2c(cc1OC)C(c1ccccc1)N(S(C)(=O)=O)CC2 (centres undefined),-12.9,-4.7,-0.2,28.5*,13.2
CCOc1ccc(NC(=O)N2CCc3ccccc3C2)cc1,-10.3,-3.8,66.9*,1.6,11.7
Cc1nc2cc(-c3sccc3-n3cccc3)nn2c(C)c1C,-7.9,-2.1,69.0*,0.5,-13.2
c1ccc(CCNc2ccccc2)cc1,-19.0,.,.,.,.
Cn1c(N)c(C(=O)N/N=C/c2ccccc2)sc1=S,0.2,-5.8,100.6*,0.6,7.0
O=C(N/N=C/c1ccccn1)c1cc(-c2cccc3ccccc23)n[nH]1,-7.3,-0.6,69.7*,1.0,-20.7
COc1cccc(C(=O)N/N=C(/c2ccccc2)c2ccccn2)c1,-1.6,10.8,38.1,11.1*,-30.2
Oc1ccc2ccccc2c1N=Nc1ccccn1,-30.4,-3.6,73.6*,33.5*,-5.1
Cc1ccc(NC(=O)c2cc([N+](=O)[O-])ccc2NCc2cccnc2)cc1,15.1,-3.1,74.6*,-0.3,-21.2
CCOc1ccc(Cn2nnc(-c3ccc(S(C)(=O)=O)cc3)n2)cc1OCC,.,.,1.4,.,.
COc1cccc2c(=O)cc(C)n(CC(=O)Nc3cccc(C)c3)c12,4.7,-2.0,30.7,0.3,12.5
CCn1c2ccccc2c2cc(NC(C)=O)ccc21,-5.5,-45.3,50.5*,0.1,-7.8
O=C(N/N=C/c1ccncc1)c1cccc(S(=O)(=O)Nc2ccc(Cl)cc2)c1,-9.0,-45.9,9.2,0.0,7.7
Cc1cc(C)c(C(CC(=O)c2cccs2)C(C#N)C#N)c(C)c1 (centres undefined),-3.7,-2.6,58.1*,3.3,-26.4
CC(C)C1N(C(N)=S)N=CC1(C)C (centres undefined),-6.9,-9.5,-1.0,-1.0,-27.9
O=C(c1ccco1)N1CCN(C(=O)c2ccc(COc3ccc4c(c3)CCC4)o2)CC1,2.7,0.0,14.8,-28.4,1.9
COc1ccc(NC(=O)c2oc3ccccc3c2NC(=O)C2CC2)c(OC)c1,-8.8,-9.2,55.2*,0.3,1.0
COc1ccccc1CNC(=O)COC(=O)c1cc(=O)c2ccccc2o1,.,.,2.6,.,.
Cc1ccc2nc(N(CCN(C)C)C(=O)/C=C/c3cccs3)sc2c1,-3.1,-2.6,48.3*,-1.7,7.4
C(=C\c1nnc2c3ccccc3ncn12)/c1ccccc1,-5.2,-3.4,67.4*,1.4,-18.7
Cc1cc(N/N=C/c2ccncc2)nc2ccccc12,4.9,-5.2,.,1.4,4.0
COc1cccc(CNc2ncnc3cc(Cl)ccc23)c1,-7.8,-2.9,.,-0.6,-0.4
O=C(NNC(=S)NC1CC2C=CC1C2)c1cccnc1 (centres undefined),-5.0,7.0,4.0,-0.2,66.0*
O=C(NNc1nc2c(F)cccc2s1)C1COc2ccccc2O1 (centres undefined),-29.1,-1.9,18.7,-0.1,-2.4
O=C(/C=C/c1cccs1)NNC(=O)c1ccccc1,.,.,12.6,.,.
Cc1cccc(-c2nc3cc(NC(=O)C4CCCO4)ccc3o2)c1 (centres undefined),0.9,59.4*,2.2,-1.5,2.1
Fc1ccc(-c2nc3n(n2)Cc2ccccc2-3)cc1,5.8,.,61.1*,.,-28.2
O=C(Cn1c(=O)oc2ccccc21)Nc1ccc(F)cc1,-10.2,6.4,-0.6,1.3,-22.7
